KDM5B inhibitor: inhibitors of human KDM5B histone demethylase; Q9UGL1; Potency, µM (top dose mostly 57.7 µM), usual class: inhibitors; 220,000 tested, 2.6% active; KDM5B demethylase, FDH-coupled NADH fluorescence (FDH is formaldehyde dehydrogenase); AID 1347165; active means well fitted inhibition curve with a large enough effect; further: 0% is about no effect; nearly all actives have a fitted effect of over 70% in size
Target sequence (Q9UGL1 whole entry, looked up): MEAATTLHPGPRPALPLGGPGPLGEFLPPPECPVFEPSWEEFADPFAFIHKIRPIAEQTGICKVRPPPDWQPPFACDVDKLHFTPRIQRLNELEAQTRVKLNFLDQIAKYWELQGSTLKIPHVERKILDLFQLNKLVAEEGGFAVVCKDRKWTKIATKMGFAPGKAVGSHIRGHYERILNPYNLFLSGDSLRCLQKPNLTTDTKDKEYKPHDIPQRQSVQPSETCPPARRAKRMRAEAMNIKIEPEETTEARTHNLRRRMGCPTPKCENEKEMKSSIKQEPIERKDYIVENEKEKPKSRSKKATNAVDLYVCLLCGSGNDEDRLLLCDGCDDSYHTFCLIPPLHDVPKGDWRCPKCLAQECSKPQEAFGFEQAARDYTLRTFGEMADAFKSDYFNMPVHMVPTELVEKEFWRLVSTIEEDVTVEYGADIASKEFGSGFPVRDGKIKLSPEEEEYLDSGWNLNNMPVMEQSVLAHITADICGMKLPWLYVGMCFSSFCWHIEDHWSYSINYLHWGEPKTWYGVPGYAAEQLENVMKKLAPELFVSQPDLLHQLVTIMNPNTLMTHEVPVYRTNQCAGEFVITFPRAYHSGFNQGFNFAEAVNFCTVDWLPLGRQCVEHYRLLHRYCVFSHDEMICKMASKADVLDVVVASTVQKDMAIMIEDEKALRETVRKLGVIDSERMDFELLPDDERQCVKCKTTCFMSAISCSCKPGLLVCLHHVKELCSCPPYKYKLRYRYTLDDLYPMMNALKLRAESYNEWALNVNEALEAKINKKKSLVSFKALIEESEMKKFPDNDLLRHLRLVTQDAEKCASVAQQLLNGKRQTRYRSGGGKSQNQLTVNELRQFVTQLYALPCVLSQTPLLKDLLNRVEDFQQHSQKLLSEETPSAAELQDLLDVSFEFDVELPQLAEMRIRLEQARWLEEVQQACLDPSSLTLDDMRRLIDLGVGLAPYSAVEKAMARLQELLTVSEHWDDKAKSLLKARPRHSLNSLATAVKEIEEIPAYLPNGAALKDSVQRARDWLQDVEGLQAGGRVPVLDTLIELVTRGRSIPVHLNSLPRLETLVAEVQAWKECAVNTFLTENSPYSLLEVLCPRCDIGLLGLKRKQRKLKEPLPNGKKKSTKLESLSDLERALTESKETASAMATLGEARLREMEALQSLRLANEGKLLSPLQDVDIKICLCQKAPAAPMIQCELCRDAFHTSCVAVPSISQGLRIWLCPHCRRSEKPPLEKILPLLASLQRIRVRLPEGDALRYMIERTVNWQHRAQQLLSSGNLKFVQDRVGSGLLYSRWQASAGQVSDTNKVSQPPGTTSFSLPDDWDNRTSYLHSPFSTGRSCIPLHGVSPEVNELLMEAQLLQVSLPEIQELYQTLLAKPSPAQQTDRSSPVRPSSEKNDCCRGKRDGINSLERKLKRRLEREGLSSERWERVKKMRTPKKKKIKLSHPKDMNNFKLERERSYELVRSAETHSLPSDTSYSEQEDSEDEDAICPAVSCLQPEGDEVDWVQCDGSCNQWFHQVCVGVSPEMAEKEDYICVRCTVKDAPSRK
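Compound dilutions met 200 nM (final) KDM5BΔAP for 10 min at room temperature before substrate addition. The substrate mix held 12.5 µM H3K4me3 with cofactors 25 µM α-ketoglutarate and 50 µM Fe²⁺. NADH signal gain over 30 min defined activity.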
* hit, by the source's call. Only a selection was taken, and hits are over-represented in it overall. Potency means the concentration at half of the fitted maximal effect.

How did Cc1cc(F)ccc1-c1[nH]nc2ncc(-c3ccc([S+](C)(=O)[O-])cc3)nc12 do in these assays?
KDM5B inhibitor: 35µM*

Results for O=C(Nc1ccc(F)c(Cl)c1)c1ccc2c(Cl)c3c(nc2c1)CCC3 ?
KDM5B inhibitor: inactive

Results for O=C(Cn1nc2c(cc1=O)CCCC2)N1CCCC1 ?
KDM5B inhibitor: inactive

How did CC(=O)N1CCN(C(=O)C[C@@H]2C[C@@H](C(C)C)[C@H](CC#N)C=C2C)CC1 do in these assays?
KDM5B inhibitor: inactive

Results for CCOC(=O)C(=O)Nc1ccc(OCC(C)C)cc1 ?
KDM5B inhibitor: inactive

What do the screens show for `O=C(CCC1CCN(S(=O)(=O)c2ccccc2)CC1)NCc1ccccc1`?
KDM5B inhibitor: 22µM*

Results for COc1ccccc1-c1nc(-c2nnn3c2COC(c2ccc(C)cc2)C3)no1 (stereo not given) ?
KDM5B inhibitor: 13µM*

How did CN(Cc1ccccc1)C(=O)c1cc(-c2ccncc2)nc2ccccc12 do in these assays?
KDM5B inhibitor: inactive

Results for N#Cc1ccc(NC(=O)CNc2cc(S(=O)(=O)N3CCCCC3)ccc2N2CCCCC2)cc1 ?
KDM5B inhibitor: inactive

What do the screens show for `CCOc1ccc(CNCc2cccs2)cc1OC`?
KDM5B inhibitor: inactive

How did COCC(=O)N1CCC2(CC1)SCC(=O)N2c1ccc(OC)cc1 do in these assays?
KDM5B inhibitor: inactive

Results for COC(=O)CNC(=O)c1cc(-c2cnccc2Cl)c2cccn2n1 ?
KDM5B inhibitor: inactive

How did COc1ccc(CNC(=O)C(C)C)cc1 do in these assays?
KDM5B inhibitor: inactive

How did Cc1ccccc1-n1nc(-c2c(C)nc3c(OCC(=O)OC(C)(C)C)cccn3c2=O)cc1C do in these assays?
KDM5B inhibitor: 20µM*

How did Cc1cnn(CC(=O)N[C@@H]2CN(C3CCOCC3)C[C@H]2CN(C)C)c1 do in these assays?
KDM5B inhibitor: inactive

What do the screens show for `COCCOC1CN(C2CCN(C(=O)c3nn(C)c4ccccc34)CC2)C12CCCCC2` (stereo not given)?
KDM5B inhibitor: inactive

Results for CC(C)Cc1noc(CSc2cc(C(N)=O)c3ccccc3n2)n1 ?
KDM5B inhibitor: inactive

How did CCNC(=O)c1cc(-c2ccccc2)nc2ccccc12 do in these assays?
KDM5B inhibitor: inactive

How did Cc1cccc2nc(C(=O)N3CCN(c4cccc(Cl)c4)CC3)cn12 do in these assays?
KDM5B inhibitor: inactive

How did COc1cccc(C(=O)Nc2cccc(-c3nnc(-c4ccccc4)o3)c2)c1 do in these assays?
KDM5B inhibitor: inactive

How did COc1ccc(C(=O)NCc2nnc(SCC(=O)Nc3ccc(C)cc3)n2-c2ccccc2)cc1 do in these assays?
KDM5B inhibitor: inactive

Results for COc1ccc2c(c1)CCN=C2C[C@H]1CN(C(=O)C(C)(C)C)CC[C@H]1CC(=O)O ?
KDM5B inhibitor: inactive

What do the screens show for `COC(=O)[C@@H]1Cc2c([nH]c3ccccc23)[C@H]2C[C@H](NCCc3cnc[nH]3)C[C@@H](c3ccccc3F)N21`?
KDM5B inhibitor: inactive

How did O=C(c1cc(-c2ccccc2)nc2ccccc12)N(Cc1ccco1)C1CC1 do in these assays?
KDM5B inhibitor: inactive

Results for O=C(/C=C/c1c(Cl)cccc1Cl)c1cccc(O)c1 ?
KDM5B inhibitor: inactive

What do the screens show for `CC(=O)CC(=O)Nc1ccccc1C#N`?
KDM5B inhibitor: inactive

How did CC[C@@H]1[C@@H](NC(=O)c2ccc(N3CCN(C)CC3)cc2)[C@@H]2CCO[C@H]12 do in these assays?
KDM5B inhibitor: inactive

Results for O=C(NCc1cc2n(n1)CCNC2)C1CCCN(c2ccccn2)C1 (stereo not given) ?
KDM5B inhibitor: 32µM*

What do the screens show for `Cn1nc2n(c1=O)CCN(C(=O)c1cccc(C#N)c1)CC2`?
KDM5B inhibitor: inactive

How did O=C(Nc1ccc(F)c(Cl)c1)c1ccc(Cl)cc1N1CCCC1=O do in these assays?
KDM5B inhibitor: inactive

Results for Cc1nc2ncnn2c(N2CCCCCC2)c1Cc1ccccc1 ?
KDM5B inhibitor: inactive

How did COc1ccc(C(=O)N2CCCC(n3cc(-c4nc(C(C)C)no4)nn3)C2)cc1F (stereo not given) do in these assays?
KDM5B inhibitor: inactive

What do the screens show for `COC(=O)c1ccc2nc(C[C@@H]3C[C@@H](C(C)C)[C@H](CNCc4ccccc4F)C=C3C)[nH]c2c1`?
KDM5B inhibitor: inactive

What do the screens show for `O=C(N[C@H](Cc1ccccn1)C1CC(O)C1)c1n[nH]c2c1CCCC2` (stereo not given in full)?
KDM5B inhibitor: inactive

Results for Cc1ccc(-c2cc(C(=O)N3CCC4(CC(=O)NC4=O)C3)n[nH]2)o1 (stereo not given) ?
KDM5B inhibitor: inactive

Results for CCC(NC(=O)c1cc(OC)ccc1OC1CCN(C(C)=O)CC1)c1ccc(F)cc1 (stereo not given) ?
KDM5B inhibitor: 28µM*

Results for O=C1CO[C@H]2CN(c3ncccn3)C[C@H]2N1CC1CCCCC1 ?
KDM5B inhibitor: 35µM*

How did COc1ccc(-c2cc(C(=O)N3CCC3)c3ccccc3n2)cc1 do in these assays?
KDM5B inhibitor: inactive

How did Cc1nnc2ccc(N3CCOCC3)nn12 do in these assays?
KDM5B inhibitor: inactive

How did COc1ccc(C(=O)N2CCC(N3CCNC3=O)CC2)cc1 do in these assays?
KDM5B inhibitor: 89µM*

How did CN(C)C(=O)C1CCc2nnc(-c3ccc(Cl)cc3Cl)n21 (stereo not given) do in these assays?
KDM5B inhibitor: inactive

What do the screens show for `COc1ccc(CNC(=O)CSc2nc3ccc(NC(=O)c4ccccc4F)cc3s2)cc1`?
KDM5B inhibitor: inactive

How did CNC(=O)NC(=O)C(C)Sc1ncc(-c2ccc(F)cc2)n1CC(C)C (stereo not given) do in these assays?
KDM5B inhibitor: inactive

How did COCCNC(=O)[C@@H](C)C1CC[C@@]2(C)Cc3sc(NC(=O)CN(C)C)nc3[C@@H](C)[C@@H]2[C@H]1O (stereo not given in full) do in these assays?
KDM5B inhibitor: inactive

How did Cc1nc(C)c(C(=O)NCC2Cn3cccc3C(=O)N2Cc2ccccc2)s1 (stereo not given) do in these assays?
KDM5B inhibitor: inactive

Results for CC(OC(=O)c1cccc(S(=O)(=O)N2CCOCC2)c1)C(=O)c1c[nH]c2ccccc12 (stereo not given) ?
KDM5B inhibitor: inactive

How did Cc1ccc2c(Cl)cc(Cl)c(OCC(=O)NC(=O)NCc3ccccc3)c2n1 do in these assays?
KDM5B inhibitor: inactive

What do the screens show for `CCCOc1c(Br)cc(/C=C(/C#N)C(=O)OCC)cc1OC`?
KDM5B inhibitor: inactive

How did COc1ccc(NC(=O)Nc2nc3cc(C)c(C)cc3s2)cc1OC do in these assays?
KDM5B inhibitor: inactive

What do the screens show for `Cc1noc(C)c1CN1CCc2nc(C(=O)Nc3cccc(C(F)(F)F)c3)oc2CC1`?
KDM5B inhibitor: 25µM*

What do the screens show for `COc1cccc(CNC(=O)c2cc3n(n2)CC(c2ccc(Cl)cc2)OC3)c1` (stereo not given)?
KDM5B inhibitor: inactive

What do the screens show for `COc1ccc(-c2ccnc3ncnn23)c(F)c1`?
KDM5B inhibitor: 28µM*

How did CCc1ccc(NCc2ccc(OC)c(Cn3ccnc3)c2)cc1 do in these assays?
KDM5B inhibitor: inactive

How did C=CCNc1nc(C(=O)OCC(=O)Nc2ccccc2)cs1 do in these assays?
KDM5B inhibitor: inactive

Results for COc1ccc(NC(=O)c2ccc3c(c2)OCCCO3)cn1 ?
KDM5B inhibitor: inactive

What do the screens show for `COc1ncccc1-c1cnc2[nH]cc(CC(=O)NC(C)C)c2c1`?
KDM5B inhibitor: 32µM*

What do the screens show for `COc1cccc(-c2ccc(C(=O)O)cc2)c1`?
KDM5B inhibitor: 112µM*

From PubChem BioAssay
